KB-3-1 tox: qHTS assay for MDR1-selective chemotherapeutics: Primary screen using the parental adenocarcinoma cell KB-3-1; KB-3-1 viability, CellTiter-Glo ATP luminescence, 72 h; Potency, µM (titrated, usually from 46.1 µM), usual class: cytotoxic; 400,000 compounds, 1.4% hits; further: nearly all actives have a fitted effect of over 60% in size
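KB-3-1 cells, DMEM (no phenol red) + 10% FBS; compound by pin transfer, 72 h, 37 °C. Readout: CellTiter-Glo luminescence after 10 min. Data normalized, curve-fitted.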
MCF10A rerep: A quantitative high throughput screen for small molecules that induce DNA re-replication in MCF 10a normal breast cells; MCF 10A DNA re-replication, Hoechst nuclear intensity, 48 h; Potency, µM (titrated, usually from 46.1 µM), most hits filed as activators; 350,000 compounds, 2.9% hits; further: nearly all actives have a fitted effect of over 50% in size
HT1080NT lethal: qHTS for induction of synthetic lethality in tumor cells producing 2HG: qHTS for the HT-1080-NT fibrosarcoma cell line; HT-1080-NT fibrosarcoma viability, CellTiter-Glo ATP luminescence, 48 h; Potency, µM (doses to about 46.1 µM), usual class: cytotoxic; 360,000 compounds, 1.6% hits; AID 686970, 2013;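 further: NT is the 2HG producing partner of a matched IDH1 knockdown line; nearly all actives have a fitted effect of over 55% in size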
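Fibrosarcoma NT cells, 750 per well in 5% FBS RPMI, were exposed to compound for 48 hours. Viability: CellTiter-Glo luminescence.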
KB-V1 MDR tox: qHTS assay for MDR1-selective chemotherapeutics: Primary screen using the drug-selected MDR subline cells KB-V1; Potency, µM (titrated, usually from 46.1 µM), hits mostly cytotoxic; AID 1347076, 2019; KB-V1 MDR cells viability, CellTiter-Glo, 72 h; 400,000 compounds, 3.4% hits; further: nearly all actives have a fitted effect of over 60% in size
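KB-V1, DMEM (no phenol red) + 10% FBS; cpd pin-transferred, titration series; 72 h, 37 degrees C; CellTiter-Glo, luminescence. Data normalized, curve-fit.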
HT1080 IDH1KD tx: qHTS for induction of synthetic lethality in tumor cells producing 2HG: qHTS for the HT-1080-IDH1KD cell line; HT-1080 IDH1 knockdown viability, ATP luminescence, 48 h; Potency, µM (highest dose often 46.1 µM), most hits filed as cytotoxic; 360,000 compounds, 2% hits
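HT-1080-IDH1KD cells (IDH1 knocked down), 750/well in RPMI with 5% FBS, treated with compound 48 h at 37 degrees C. Viability by CellTiter-Glo luminescence, normalised to DMSO and no-cell wells; concentration-response curves classed.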
SW480 rereplic: A quantitative high throughput screen for small molecules that induce DNA re-replication in SW480 colon adenocarcinoma cells | SW480 DNA re-replication, Hoechst DNA content imaging, 48 h | Potency, µM (titrated, usually from 46.1 µM), actives largely listed as activators | 340,000 compounds, 1.8% hits; further: nearly all actives have a fitted effect of over 55% in size
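Readout is total intensity of Hoechst-stained nuclei, excited at 405 nm and collected at 500-530 nm. Compound treatment lasted 48 hr at 37 C in 5% CO2 before staining.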
A number is an active result; – = inactive; ? = inconclusive; · = no result shown; ! = a repeat was not active; [ ] = remark or other dose. An excerpt weighted towards active compounds, which were near 7.9% of everything screened. The call rests on the fitted dose curve; in most records, active means well fitted curve in the direction sought with a large enough effect; inconclusive means small, poorly fitted or top-dose-only effect, or another doubt; inactive means no such curve, though single readings can be large; an effect the other way counts as inactive or inconclusive.

SMILES	KB-3-1 tox	MCF10A rerep	HT1080NT lethal	KB-V1 MDR tox	HT1080 IDH1KD tx	SW480 rereplic
Cn1c(=O)c2c(nc(SCC(=O)c3cccs3)n2Cc2ccc(F)cc2)n(C)c1=O	–	–	–	?	–	–
COc1cccc(OCc2cc(C(=O)N3CCN(C)C(c4ccccc4)C3)no2)c1 (stereo unspecified)	–	–	–	–	–	–
Cc1cc(NC(=O)CSc2nc3ccccc3c(=O)n2Cc2ccc(F)cc2)no1	–	?	–	–	–	–
COc1ccc(CC(=O)NCc2cccc(CNC(=O)Cc3ccc(OC)c(OC)c3)c2)cc1OC	–	–	–	–	–	–
Cc1ccc(NC2=C(Cl)C(=O)OC2OC(=O)c2ccco2)cc1 (stereo unspecified)	–	?	?	–	10µM	21µM
COC(=O)C(C)Sc1nc2ccsc2c(=O)n1Cc1ccccc1 (stereo unspecified)	–	–	–	?	–	–
O=C(Nc1ccc(N2CCN(c3ccc(C(F)(F)F)cn3)CC2)nc1)c1cccs1	–	–	–	–	–	?
CCOC(=O)c1sc(=S)n(-c2ccc(OC)cc2)c1C	–	?	–	–	–	–
Cc1ccc(NS(=O)(=O)c2ccc3c(c2)NC(=O)CCS3)c(Br)c1	?	–	–	23.1µM!	–	–
Cc1ccc(NC(=O)c2ccc3c(O)c(S(=O)(=O)c4ccccc4)c(=O)[nH]c3c2)cc1Cl	–	·	·	–	·	·
COc1cccc(C(=O)CSc2nc3ccccc3n2CC(=O)N2CCOCC2)c1	–	–	–	20.6µM	–	–
COC(=O)c1sccc1S(=O)(=O)N(CC(=O)NCc1ccc(C)cc1)c1ccc(Cl)cc1	–	·	·	–	·	·
NC(=S)NNC(=O)[C@@H]1CCCC[C@@H]1C(=O)O	–	–	–	–	–	0.52µM
CCN(CC)CCOc1ccc(Cc2ccccc2)cc1	·	24µM	·	·	·	–
COc1ccc(CC(=O)Oc2ccc(F)cc2)cc1	–	0.651µM	–	?	–	–
CCCCCNc1nc2sc3c(c2c(=O)n1-c1cccc(Cl)c1)CCN(C)C3	?	?	15µM	–	?	–[9.22 µM]
CCOC(=O)c1sc2nc(CC(=O)OC)nc(NCc3ccco3)c2c1C	–	–	–	3.3µM	–	–
Cc1ccc(NC(=O)COC(=O)CCC2CCCC2)c(Br)c1	–	–	–	–	–	–
Cc1cccc(C)c1NC(=O)CN(C)CC(=O)c1c(N)n(Cc2ccccc2)c(=O)n(C)c1=O	–	–	–	–	–	–
CSc1ccc(/C=N\Nc2nncn2N)cc1	–	?	?	–	21µM	–
CCn1c(=O)c(CCC(=O)NCC2CCCO2)c(C)c2c(C)nn(-c3ccccc3)c21 (stereo unspecified)	–	–	–	–	–	–
Fc1cccc(CCN2CCNC[C@@H]2CC2CCCCC2)c1	–	–	–	–	–	?
Cc1cc(C)c(C(=O)COC(=O)c2cccc(S(=O)(=O)NCc3ccccc3)c2)cc1C	–	–	–	18.4µM	–	–
O=C(NCc1ccccn1)c1cn(-c2ccccc2)nc1-c1ccc(Cl)cc1	–	?	–	3.7µM	–	–
C[N+]1(CC2COC(c3ccccc3)(C3CCCCC3)O2)CCCCC1 (stereo unspecified)	·	–	·	·	·	–
SMILES	KB-3-1 tox	MCF10A rerep	HT1080NT lethal	KB-V1 MDR tox	HT1080 IDH1KD tx	SW480 rereplic
O=C(/C=C/c1ccccc1)NC(=O)c1ccccc1O	–	–	–	–	–	–
CC1=C(C(=O)N2CCOCC2)CC(CC(=O)NC2CC2)C(=O)N1CCC1=CCCCC1 (stereo unspecified)	–	·	–	–	–	·
CC(C)CNc1ncnc2nc[nH]c12	–	·	·	–	·	·
Cc1nc2nc[nH]n2c(=O)c1CCC(=O)Nc1ccc(F)cc1	–	·	·	–	·	·
COc1cc(Nc2nc3ccccc3n3nnnc23)cc(OC)c1OC	–	29µM	–	–	–	–
Cc1ncccc1C(=O)N1CCCC(c2cc(C(=O)Nc3ccc(C(C)(C)C)cc3)no2)C1 (stereo unspecified)	–	·	20.6µM	–	?	·
COc1cc(OC)c(C(=O)OCC(=O)NC2CCCCCCC2)cc1OC	?	–	–	8.2µM	–	–
Cc1ccc(CN2CCC(n3nccc3NC(=O)CCOc3ccccc3)CC2)cc1C	–	?	–	?	–	?
CC(C)[C@H](NS(=O)(=O)c1ccccc1)C(=O)Nc1ccccc1N1CCOCC1	–	–	–	8.2µM	–	–
Cc1cc(C#Cc2c(-c3ccccc3)n(C)c3ccccc23)ccc1F	–	8.2µM	–	–	–	–
COc1ccccc1N1CCN(C(=O)CSc2nc3ccccc3nc2Cc2ccc(F)cc2)CC1	–	·	·	–	·	·
Cc1cc(C)c2c(N)c(C(=O)Nc3ccccc3F)sc2n1	–	29µM	–	–	–	–
COc1cccc(Cn2nc3c4cc(F)ccc4n(Cc4ccc(F)cc4)cc-3c2=O)c1	–	?	–	–	–	–
Cc1cc(C)c2nc3sc(C(=O)N4CCOCC4)c(N)c3cc2c1	0.259µM	?	0.206µM	?	0.0517µM	?
Cc1cc(C(=O)CSc2nnc(N)s2)c(C)n1Cc1cccs1	?	–	–	23.1µM	–	–
O=C(Nc1ccc(Br)cc1)c1cc2ccccn2n1	?	–	–	–	–	–
Cc1cccc(N2CCN(C(=O)CCN3C(=S)NC(C)(C)CC3C)CC2)c1C (stereo unspecified)	–	–	–	4.1µM	–	–
COc1ccc(-c2cc(NC(C)=O)c3ncc(-c4ccc(OC)c(OC)c4)n3c2)cc1OC	?	·	?	12µM	?	·
O=S(=O)(c1ccc(N=C2NN=C(c3cc(F)ccc3F)CS2)cc1)N1CCOCC1	?	–	?	?	16µM	?
CC(C)Cc1ccc(S(=O)(=O)N2CCOCC2)cc1	–	–	–	–	–	–
COc1cn(-c2ccccc2)nc1C(=O)Nc1ccc(C)cc1	–	–	–	–	–	?
Cn1nc([N+](=O)[O-])nc1Oc1ccccc1F	–	–	–	–	–	–
CN(Cc1ccccc1)C(=O)c1[nH]cnc1C(=O)Nc1ccc(Br)cc1F	16µM	·	–	?	–	·

Bioassay records: PubChem BioAssay, National Center for Advancing Translational Sciences (NCATS)
